Bioassay records: PubChem, National Center for Advancing Translational Sciences (NCATS)
IL-1B inflam inh – blocks inflammasome-driven IL-1 beta release; THP-1 LPS/ATP IL-1B secretion, AlphaLISA, 16 h; active compounds read low; activity change, % at 57.5 µM; 360,000 tested, 4.7% active; in the data active = activity change below about -50%; inconclusive = mostly about -30% to -49%
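Secreted IL-1B measured by AlphaLISA bead assay after 16 h compound exposure of THP-1 cells; compounds (final up to 57.5 uM) added 1 h before LPS (250 ng/mL) and ATP (1.25 mM) stimulation; lower signal means less secretion.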
DT40 TDP1 no CPT – qHTS for Inhibitors of human tyrosyl-DNA phosphodiesterase 1 (TDP1): qHTS in cells in absence of CPT; DT40 Tdp1-/- hTDP1 cells, no CPT, ATP luminescence, 48 h; Potency, µM (top dose mostly 46.2 µM), for the others: top-dose activity change, negative = growth inhibition, usual class: inhibitors; 420,000 tested, 15% active; AID 686978, 2013; note: potency is the fitted concentration of half-maximal effect; nearly all actives have a fitted effect of over 55% in size
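Cells were dispensed at 400 per well, compounds added by pin tool, plates incubated ≥48 hr at 37 °C, then CellTiter-Glo added for 30 min at room temperature before luminescence reading. Line: DT40 Tdp1-/- complemented with hTDP1; camptothecin omitted.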
TDP1 cell CPT – growth inhibition of DT40 Tdp1-/-;hTDP1 cells with camptothecin (screen for TDP1 inhibitors); Potency, µM (titrated, usually from 46.2 µM), without a hit: top-dose activity change, negative = growth inhibition, actives largely listed as inhibitors; chicken DT40 Tdp1-/-;hTDP1 cells + 20 nM CPT, ATP luminescence, 48 h; 420,000 tested, 12% active; note: potency is the fitted concentration of half-maximal effect; nearly all actives have a fitted effect of over 55% in size
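Cell growth measured by CellTiter-Glo luminescence after a minimum 48 h, 37 C compound exposure with 20 nM CPT in Tdp1-knockout DT40 cells stably expressing hTDP1, seeded 400/well; qHTS titration format.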
HT1080-NT tox – kills 2HG-producing HT-1080-NT fibrosarcoma cells; Potency, µM (titrated, usually from 46.1 µM), inactives show at the top dose activity, negative = less viability, hits mostly cytotoxic; HT-1080-NT fibrosarcoma viability, CellTiter-Glo ATP luminescence, 48 h; 360,000 tested, 1.6% active;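 note: NT is the 2HG producing partner of a matched IDH1 knockdown line; potency is the fitted concentration of half-maximal effect; 0% = DMSO-treated cells and -100% = media-only wells without cells; nearly all actives have a fitted effect of over 55% in size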
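HT-1080-NT; 750 cells/well; 5% FBS RPMI; 48 h compound, 37 degrees C; CellTiter-Glo luminescence; curve fitting and curve-class assignment.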
HT1080 IDH1KD tx – toxicity to HT-1080 IDH1 knockdown cells (counter line); HT-1080 IDH1 knockdown viability, ATP luminescence, 48 h; Potency, µM (doses to about 46.1 µM), for the others: at the top dose activity, negative = toxicity, actives largely listed as cytotoxic; 360,000 tested, 2% active;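 note: potency is the fitted concentration of half-maximal effect; 0% = DMSO wells and -100% = cell-free medium wells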
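IDH1KD HT-1080 cells, 750/well, RPMI + 5% FBS; compound pinned after 2 h settling; 48 h, 37 °C; CellTiter-Glo luminescence; % activity normalised to DMSO and no-cell wells; curves fitted, classed by r2 and efficacy.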
* marks the source's active call; other numbers are inactive results; i = inactive; ? = inconclusive; nt = no result shown; ! = not confirmed by another sample; [ ] = dose if it differs, or a comment. Only some compounds are listed: those with a hit (about 19% of all), similar ones and a draw of the others. Unless noted, calls come from the whole dose curve; as a rule, active = well fitted curve in the direction sought with a large enough effect; inconclusive = small, poorly fitted or top-dose-only effect, or another doubt; inactive = no such curve, though single readings can be large; an effect the other way counts as inactive or inconclusive. Unless noted, % is set by controls: 0 for no effect and ±100 for the full control effect.

SMILES | IL-1B inflam inh | DT40 TDP1 no CPT | TDP1 cell CPT | HT1080-NT tox | HT1080 IDH1KD tx
COCCN(C(=S)Nc1ccc(OC)cc1)C1CCN(C(C)=O)CC1 | 26 | -5% | 7% | 12% | 19%
Cc1cccc(NC(=O)CSc2c3c(nc4ccccc24)CCC3)n1 | -6 | ? | ? | ? | ?
Cc1cccc(C)c1N(Cc1ccccc1F)S(C)(=O)=O | 21 | -20% | 0% | 7% | 26%
COCCNc1nc(Nc2ccc(F)cc2)c2sccc2n1 | 59 | 12µM* | 18µM* | ? | 17%
COC[C@@H]1CCCN1c1ccc2c(c1)O[C@@H](COCc1ccccc1)CN([C@@H](C)c1ccccc1)S2(=O)=O | 41 | 12µM* | 9.2µM* | -2% | -1%
COc1cccc(-c2cc3nc(NCc4cccnc4)n(C)c(=O)c3s2)c1 | 23 | ? | ? | 9% | 5%
Cc1c(Cl)cccc1NC(=O)C1NC(=O)CC1c1ccccc1 (centres undefined) | -19 | ? | -17% | 1% | -3%
CCOc1ccc(C(CC(=O)O)NC(=O)C23CC4CC(CC(C4)C2)C3)cc1 (centres undefined) | 16 | -9% | 1% | 1% | -11%
CCN(CC)c1ccc(C(=O)NN)cc1 | -52* | -3% | 28% | -19% | 2%
CC(=O)OC/C=C(C)/C=C/C=C(C)/C=C/C1=C(C)CCCC1(C)C | nt | 23µM*! | ? | nt | nt
CCOC(=O)C1=C(CN2CCCCC2)NC(=O)NC1c1ccc(OC)cc1 (centres undefined) | nt | -3% | -4% | nt | nt
Cc1ccc(Cn2ncc3c(N4CCN(Cc5ccc(Cl)cc5)CC4)ncnc32)cc1 | 13 | 16µM* | 18µM* | -2% | -12%
CCOC(=O)[C@@H]1[C@H]2COc3ccccc3[C@H]2N2C(=O)N(c3cccc(Cl)c3)C(=O)[C@@]12C | 10 | ? | ? | ? | -9%
OC(c1ccccc1)c1nc(-c2cccc(C(F)(F)F)c2)cs1 (centres undefined) | 68 | ? | -16% | ? | ?
Cc1noc(C)c1S(=O)(=O)N1CCC(C(=O)NC2CCCc3ccccc32)CC1 (centres undefined) | -10 | -22% | -10% | -4% | 0%
COc1ccccc1C(C[N+](=O)[O-])c1c(N)n(C)c(=O)n(C)c1=O (centres undefined) | -58* | 2.3µM* | 3.7µM* | ? | ?
CCN(CC)c1ncnc2c1cnn2Cc1ccc(C)cc1 | 1 | 12µM* | ? | -12% | -14%
CN(C)CCCN(C(=O)c1cccc(N2C(=O)CCC2=O)c1)c1nc2cc3c(cc2s1)OCO3 | -26 | 16% | 2% | 1% | 4%
COC(=O)C1(CCSC)NC(c2ccc(O)c(OC)c2)C2C(=O)N(c3ccc(C)cc3)C(=O)C21 (centres undefined) | 47 | -7% | 19% | -12% | -7%
CCCc1nnc(NC(=O)CCC(=O)N2CCC(C)CC2)s1 | 31 | 23% | -19% | 4% | 9%
CCCNc1c(NC(=O)c2ccc3c(c2)OCO3)c(=O)oc2ccccc12 | 27 | ? | ? | 4% | 7%
C/C(=N\NC(=O)C(NC(=O)c1ccccc1)C(C)C)c1ccccc1 (centres undefined) | 1 | -2% | -5% | 1% | -2%[9.24 µM]
CCOc1cc(/C=C2\SC(=S)N(N3CCOCC3)C2=O)ccc1O | 4 | -21% | -3% | 3% | 7%
Cc1cccc(CSCCNC(=S)Nc2ccccc2)c1 | ? | 18µM* | ? | -10% | -11%
CC(=O)Nc1cccc(C(=O)N(CCc2ccccc2)Cc2ccccc2)c1 | -11 | ? | -24% | 1% | -2%
SMILES | IL-1B inflam inh | DT40 TDP1 no CPT | TDP1 cell CPT | HT1080-NT tox | HT1080 IDH1KD tx
Nc1nc(NC(=O)c2ccc(F)cc2)ns1 | -73* | 3% | -3% | 2% | -10%
CCC(CC)COC(=O)C1=C(C)NC(=O)NC1c1ccc2c(c1)OCO2 (centres undefined) | -79* | ? | -12% | -27% | ?
CCCc1ccc(C(=O)O/N=C(\N)c2ccccn2)cc1 | -58* | -29% | ? | ? | ?
Cc1cccc(NC(=O)CCSc2nncn2C)c1 | 1 | -11% | 0% | 3% | -1%
Cc1cccc(N2CCN(C(=O)CS(=O)(=O)c3cccc4nsnc34)CC2)c1C | nt | ? | 16µM* | nt | nt
C/C(=N\NC(=S)NCc1ccccc1)c1ccc(C(C)(C)C)cc1 | -27 | 23µM* | 18µM* | -26% | ?
CSc1ccccc1C(=O)N1CCC(n2nccc2NC(=O)C(C)(C)C)CC1 | 13 | -18% | -24% | 14% | 7%
CCN(CC)C(=O)CC(c1ccc(OC)cc1)c1c(OC)cc(OC)c2ccc(=O)oc12 (centres undefined) | -23 | ? | 23µM* | -4% | -6%
O=C(c1cc(COc2ccc(F)cc2Cl)on1)N1CCSCC1 | ? | -10% | -20% | 20% | 6%
Cc1cccc(/C=N/N(CCO)C2=NS(=O)(=O)c3ccccc32)c1 | -1 | ? | ? | -2% | -20%
Cc1[nH]c2ccccc2c1/C=N/NC(=O)c1cc(-c2ccncc2)nc2ccccc12 | 0 | 5.2µM* | 5.8µM* | ? | 4.6µM*
N#Cc1ccc(NC(=S)Nc2ccccc2)cc1 | i | 15µM* | ? | -9% | 12%
COc1cc(NC(=O)c2ccco2)c(C(=O)O)cc1OC | -23 | -9% | -15% | -9% | -18%
O=C(/C=C/NNC(=O)c1ccc(Cl)cc1)c1ccccc1 | 42 | ? | ? | ? | ?
CC1(c2cccc(Br)c2)NC(=O)N(CC(=O)Nc2ccc(N3CCCCC3)cc2)C1=O (centres undefined) | -9 | 13µM* | ? | -26% | ?
CCC(C)NC(=O)c1sc2nc(C)c(C(=O)Nc3ccc(C)cc3C)c(-c3ccc(NC(C)=O)cc3)c2c1N (centres undefined) | nt | ? | 21µM* | nt | nt
COC(=O)c1cn(C(=O)c2ccc(C)c(C)c2)c2ccccc12 | 0 | 21µM* | ? | -13% | 15%
COc1ccc(-c2[nH]ncc2CN(C)C(C)c2cccs2)c(F)c1 (centres undefined) | -10 | ? | 16µM* | 2% | -6%
OC1(C2(O)CC(c3ccccc3)ON2)CCCCC1 (centres undefined) | -69* | 18µM* | ? | -21% | -13%
Cc1cc(C)nc(NNS(=O)(=O)c2c(F)cc(F)cc2Br)n1 | 8 | ? | ? | -6% | 0%
